Assay outcomes (PubChem BioAssay)
ST2 IL33 inh: blocks human ST2 binding to IL-33. AlphaLISA ST2-Fc/biotin-IL-33 interaction, 1 h. AID 1259354. Q01638. inhibition, % for hits at 17 µM. hit rate 2.3% among 78,000; in the data active = inhibition above about 30%
Target sequence (Q01638 whole entry, looked up): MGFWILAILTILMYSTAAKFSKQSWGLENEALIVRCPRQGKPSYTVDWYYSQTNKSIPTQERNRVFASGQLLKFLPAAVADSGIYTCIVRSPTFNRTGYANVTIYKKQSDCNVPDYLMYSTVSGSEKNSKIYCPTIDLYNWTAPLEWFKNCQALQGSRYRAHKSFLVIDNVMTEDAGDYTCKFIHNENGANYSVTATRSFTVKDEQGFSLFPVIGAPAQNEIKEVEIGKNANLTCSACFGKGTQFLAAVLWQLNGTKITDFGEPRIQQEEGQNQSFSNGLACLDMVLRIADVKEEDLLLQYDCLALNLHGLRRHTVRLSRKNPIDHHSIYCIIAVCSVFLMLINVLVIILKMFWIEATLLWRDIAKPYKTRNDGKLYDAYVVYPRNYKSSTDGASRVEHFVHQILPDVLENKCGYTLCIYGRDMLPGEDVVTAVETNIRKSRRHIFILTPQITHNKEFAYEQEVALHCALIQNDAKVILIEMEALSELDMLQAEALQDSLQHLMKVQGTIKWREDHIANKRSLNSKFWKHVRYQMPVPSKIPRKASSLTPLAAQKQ
The depositor's hits bear a star; i = inactive; ! = not active in a repeat. The sample as a whole holds a higher share of hits than the screen did.

SMILES | ST2 IL33 inh
CCCN(Cc1cccc([N+](=O)[O-])c1)CC1CC1 | 96%*
Cc1cc(C)cc(Oc2coc3cc(OC(=O)C(C)C)ccc3c2=O)c1 | i
COc1ccc(C(=O)N2CCCc3ccccc32)cc1 | i
O=C1C(=Nc2cccc(F)c2)c2ccccc2N1CN1CCN(c2ccccc2)CC1 | i
CC(C)[C@@H](C)n1c(CCc2ccccc2)n[nH]c1=O | i
CN1C[C@@H](NC(=O)c2ccccn2)C[C@H]1c1nc(-c2ccncc2)no1 | i
COc1ccc(CN2CCCCCC2)cc1 | i
Cc1cc(NC(=O)CN2C[C@@H]3C4CCC(CC4)[C@@H]3C2)no1 | i
Cc1cc(N2CCOCC2)nc2ccc(NC(=O)CCC(=O)NCc3ccc4c(c3)OCO4)cc12 | i
Cc1cc(C)c(N2CCC(=O)N2)c(C)c1 | 33%*
O=[N+]([O-])c1ccc(NS(=O)(=O)c2ccc(Br)cc2)cc1 | i
Cn1c(=N)n(CC(=O)NC2C3CC4CC(C3)CC2C4)c2ccccc21 (stereo not drawn) | i
CCCc1n[nH]c(=O)n1[C@@H](CC)c1ccccc1 | i
Cc1ccc2c(c1)N(CC(=O)NCc1ccccn1)C(=O)CO2 | i
O=[N+]([O-])c1ccccc1S(=O)(=O)Nc1cccc(C(F)(F)F)c1 | i
Cc1ccc(S(=O)(=O)N=C2C=CC(=O)c3ccccc32)c(C)c1 | 61%*
Cc1ccc(C)c(N2CCN(Cc3cc4c(cc3[N+](=O)[O-])OCO4)CC2)c1 | 32%*
CCOc1ccc(C(=O)Nc2cccc(OCc3cc(=O)n4cc(Cl)ccc4n3)c2)cc1 | 31%*
CN1CN=C2SC3(COC(c4ccc(N(C)C)cc4)OC3)C(=O)N2C1 (stereo not drawn) | i
CCOC(=O)c1c(NC(=O)c2sc3ccccc3c2Cl)sc2c1CCN(C)C2 | 38%*
CCOc1ccc(CCn2cnc3sc4c(c3c2=N)CCCC4)cc1OCC | i
Cc1ccc(S(=O)(=O)Nc2cc(S(N)(=O)=O)ccc2C)cc1 | i
COc1cc2c(cc1OC)C(C(=O)Nc1ccc(C)c(F)c1)C(c1cccs1)N(C)C2=O (stereo not drawn) | i
Cc1cccc(N=C2C(=O)Nc3ccc(Br)cc32)c1C | i
COc1ccc(-c2noc([C@@H]3C[C@@H](O)CN3Cc3ccncc3)n2)cc1 | 36%*
SMILES | ST2 IL33 inh
CCOC(=O)C1=C(N)OC2=C(C(=O)CC(c3ccccc3)C2)C1c1ccccc1 (stereo not drawn) | i
CN1CCN(c2nc3c(c(=O)n(C)c(=O)n3C)n2Cc2c(Cl)cccc2Cl)CC1 | i
CCCS(=O)(=O)N1CCCC(C(=O)N2CCN(c3ncccn3)CC2)C1 (stereo not drawn) | i
CCNC(=O)O[C@@H]1CO[C@H]2[C@@H]1OC[C@@H]2NC(=S)Nc1cccc(C(=O)OC)c1 | 34%*
COc1ccc(N2C(=O)C3C4C=CC(C4)C3C2=O)cc1OC (stereo not drawn) | i
O=C(COc1ccc2c(c1)CCCC2)NCCc1ccccc1 | i
Cc1nccn1S(=O)(=O)/C=C/c1ccc([N+](=O)[O-])cc1 | i
NC(=O)c1c(NC(=O)c2cc(=O)c3ccccc3o2)sc2c1CCCC2 | i
O=C1C2ON(c3ccc(Br)cc3)C(c3cccnc3)C2C(=O)N1c1ccccc1 (stereo not drawn) | i
O=C(NC1CC(=O)N(c2ccccc2)C1)c1ccc(Br)o1 (stereo not drawn) | i
[N-]=C=C1C(=O)N(CCc2ccccc2)C(=O)[C@H]([n+]2ccccc2)[C@H]1c1ccc(Cl)cc1 | 34%*
COc1ccc(C2C3=C(CC(C)(C)CC3=O)Nc3nc(SC)[nH]c(=O)c32)cc1OC (stereo not drawn) | i
O=C(N[C@H]1CCC[C@H]1Cc1ccc(F)cc1)C(=O)c1ccco1 | i
CC(O)c1cccc(-c2cc(NC3CCNCC3)nc3[nH]ccc23)n1 (stereo not drawn) | 46%*
COc1cc(CN2CCc3c([nH]c4ccccc34)C2)c([N+](=O)[O-])cc1OC | i
CC1=NN(c2ccc(Cl)c(Cl)c2)C(=O)/C1=C/c1cc([N+](=O)[O-])ccc1O | i
Cn1c(C(=O)NCc2ccco2)cc2c(=O)n3ccccc3nc21 | i
COc1ncc(-c2cc(NCCN(C)C)nc3[nH]ccc23)c(OC)n1 | i
Cc1ccc(N(CC(=O)Nc2ccccc2F)S(C)(=O)=O)cc1 | i
Cc1nn(C(=O)C2CC2)c(C)c1Sc1ccccc1 | i
CCOc1ccc(-c2nc3s/c(=C\c4ccc(OC)cc4)c(=O)n3n2)cc1 | i
CCc1[nH]c2c(CNC(=O)CCc3csc(N)n3)cc(C)cc2c1C | i
Cc1cc(NC(=O)c2nn(-c3ccc(Cl)cc3)c(=O)c3ccccc23)no1 | i
c1cnc(-c2cc(NC3CCNCC3)nc3[nH]ccc23)cn1 | 33%*
CCCCN(CC)C(=O)c1cc(OC)c(OC)cc1[N+](=O)[O-] | i
SMILES | ST2 IL33 inh
O[C@@H]1C[C@@H](c2nc(-c3ccc(F)cc3)no2)N(Cc2ccc(OC(F)(F)F)cc2)C1 | 53%*
CCc1nc(NC(=O)NCc2ccccc2-n2cccn2)nn1C | i
Cc1ccc(OCC(=O)Nc2ccccc2I)cc1 | i
COc1ccccc1/C=C/C1=NC(=C\c2ccccc2[N+](=O)[O-])/C(=O)O1 | i
COc1ccc(S(=O)(=O)N2C[C@@H]3C[C@H](C2)c2ccc(-c4ccc(OC(F)(F)F)cc4)c(=O)n2C3)cc1 | i
Cc1ccc([C@@H]2Nc3ccc(C(=O)O)cc3[C@@H]3C=CC[C@@H]32)cc1 | 34%*
O=C(Cc1c(C(=O)O)[nH]c2ccc(Cl)cc12)Nc1ccc(F)cc1Cl | i
COc1ccc(Nc2cc(C)nc3c(C)c(C)ccc23)cc1 | i
O=C(CSc1nc2ccccc2s1)c1ccccc1 | i
Oc1oc(-c2ccc(Br)cc2)nc1C=Nc1ccccn1 | i
CCOC(=O)c1c(NC(=O)CCCn2nc(C)c([N+](=O)[O-])c2C)sc2c1CCCC2 | i
Cc1cc(Cl)ccc1N1C(=O)C(N2C(=O)c3ccc([N+](=O)[O-])cc3C2=O)C1c1cccs1 (stereo not drawn) | 39%*
CC(=O)N1CCC2(CC1)CC(=O)c1cc(OCC(=O)NCc3ccccn3)ccc1O2 | i
Cc1ccc(S(=O)(=O)Cc2noc([C@@H]3C[C@@H](O)CN3Cc3cc4ccccc4o3)n2)cc1 | i
Cc1ccc(S(=O)(=O)N2CCN(c3nc(C)cc(N4CCCC4)n3)CC2)c(C)c1 | i
CC(C)(C)c1ccc(N2CC(C(=O)O)CC2=O)cc1 (stereo not drawn) | i
CC(C)(C)C(C)(O)C#CCN1CCCCC1 (stereo not drawn) | i
CCCN=C(NS(=O)(=O)c1ccc(C)cc1)c1ccc(F)cc1 | i
c1ccc(-c2nnc([C@H]3CCN(Cc4ccco4)C3)o2)cc1 | i
CCOc1ccc2sc(C=NCc3ccco3)c(O)c2c1 | 31%*
C=CCSC1=C(C#N)C(c2ccccc2C)C(C(=O)OCC)C(=O)N1 (stereo not drawn) | i
COc1ccc(-c2noc([C@@H]3C[C@@H](O)CN3Cc3ccc(Cl)cc3)n2)cc1 | i
COc1ccc(C(C[N+](=O)[O-])Sc2ccccc2N)cc1 (stereo not drawn) | 32%*!
CSc1cccc(NC(=O)C2Cc3ccccc3CN2S(C)(=O)=O)c1 (stereo not drawn) | i
CCN1CCc2c(sc(NC(=O)COc3ccccc3)c2C(=O)OC)C1 | i
